# Source: PubChem BioAssay
# Calls of active or inactive are those of the source.
# Assays:
# Albumin (Bos taurus) = Albumin (Bos taurus) (UniProt P02769); assay: compounds binding labelled BSA control protein – biochemical, small-molecule microarray, Alexa647 label, 635/667 nm fluorescence, artefact control for SMM control protein annotation, profiling panel (AID 1118); settings: BSA-A647 binding, fluorescence 635 nm, higher = more signal;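 also: score merges 667 nm emission intensity and signal-to-noise per printed compound spot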
# Chain of Albumin (Bos taurus) (P02769 whole entry, looked up): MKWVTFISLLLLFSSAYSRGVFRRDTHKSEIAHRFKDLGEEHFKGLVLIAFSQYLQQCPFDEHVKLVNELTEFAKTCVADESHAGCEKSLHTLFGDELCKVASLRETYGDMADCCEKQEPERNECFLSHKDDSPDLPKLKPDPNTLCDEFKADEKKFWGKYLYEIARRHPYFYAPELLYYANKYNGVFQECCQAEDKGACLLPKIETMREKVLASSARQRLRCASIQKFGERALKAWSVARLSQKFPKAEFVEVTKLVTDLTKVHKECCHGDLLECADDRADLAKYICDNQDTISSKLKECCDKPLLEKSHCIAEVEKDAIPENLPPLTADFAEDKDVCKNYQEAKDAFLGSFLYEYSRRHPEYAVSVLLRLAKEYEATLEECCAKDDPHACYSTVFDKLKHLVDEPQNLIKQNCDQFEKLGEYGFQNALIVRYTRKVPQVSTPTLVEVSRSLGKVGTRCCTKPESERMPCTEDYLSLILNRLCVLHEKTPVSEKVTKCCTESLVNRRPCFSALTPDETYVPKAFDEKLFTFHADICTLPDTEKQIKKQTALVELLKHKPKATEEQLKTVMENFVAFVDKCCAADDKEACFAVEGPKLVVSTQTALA
# [1] = probe aXIP binding to arrayed compounds – biochemical, NeuroSMM set, 635/667 nm fluorescence, primary screen (AID 1119); settings: small-molecule microarray, higher = more signal, called active from +8 up or from −8 down;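 also: probe is the protein aXip251-270 applied at 1 µg/mL to compound-printed slides; binding of probe to printed compounds measured as 667 nm fluorescence plus signal to noise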
# [2] = probe aNOTCH3 binding on compound microarray – biochemical, small-molecule microarray, 635/667 nm fluorescence, primary screen (AID 1120); settings: higher = more signal;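 also: probe is a biotin-tagged antibody raised against NOTCH3 rather than NOTCH3 protein; score merges spot fluorescence near 667 nm with spot signal to noise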
# [3] = probe aNOTCH2 binding on compound microarray – biochemical, small-molecule microarray, 635/667 nm fluorescence, primary screen (AID 1121); settings: higher = more signal;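 also: score merges feature fluorescence read at 667 nm with its signal to noise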
# [4] = molecular target: Carbonic anhydrase 2 (Homo sapiens) (UniProt P00918); assay: compounds binding carbonic anhydrase 2 – biochemical, small-molecule microarray, Alexa647-labelled CAII, profiling panel (AID 1122); settings: CAII-A647 binding fluorescence, higher = more signal
# [5] = COS7 lysate on small-molecule microarray, probe aHis, 635 nm (AID 1123); settings: COS7 cell lysate, fluorescence, higher = more signal;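 also: z-score combines 667nm fluorescence intensity with signal-to-noise per printed compound spot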
# [6] = probe aLAP1 signal on lysate-treated microarray – cell lysate, small-molecule microarray, COS7 lysate, primary screen (AID 1124); settings: probe aLAP1, fluorescence, higher = more signal;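 also: lysate comes from COS7 cells expressing LAP1 and is applied at 0.3 µg/mL; score merges spot fluorescence near 667 nm with signal-to-noise over triplicate slides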
# Sam68 (KHDRBS1) = assay: compounds binding KHDRBS1 protein – biochemical, small-molecule microarray, 635 nm fluorescence, primary screen (AID 1125); settings: higher = more signal;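 also: score merges 667 nm channel intensity with signal to noise over triplicate slides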
# [7] = system: Chordin-like protein 2 (CHRDL2); assay: compounds binding chordin-like 2 – biochemical, small-molecule microarray, 635 nm fluorescence, primary screen (AID 1126); settings: fluorescence 635 nm, higher = more signal;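 also: printed compound slides probed with Chrdl2 protein at 4 µg/mL for 1 h at 4 C; score merges 667 nm emission intensity with signal to noise over three replicate slides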
# [8] = molecular target: Concanavalin-A (Canavalia ensiformis) (UniProt P02866); assay: compounds binding concanavalin A lectin – biochemical, small-molecule microarray, Alexa647 label, 635 nm, artefact control for SMM control protein annotation, primary screen (AID 1127); settings: ConA-A647 binding fluorescence, higher = more signal;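 also: z combines 667 nm emission intensity with signal-to-noise across three replicate slides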
# Chain of Concanavalin-A (Canavalia ensiformis) (P02866 whole entry, looked up): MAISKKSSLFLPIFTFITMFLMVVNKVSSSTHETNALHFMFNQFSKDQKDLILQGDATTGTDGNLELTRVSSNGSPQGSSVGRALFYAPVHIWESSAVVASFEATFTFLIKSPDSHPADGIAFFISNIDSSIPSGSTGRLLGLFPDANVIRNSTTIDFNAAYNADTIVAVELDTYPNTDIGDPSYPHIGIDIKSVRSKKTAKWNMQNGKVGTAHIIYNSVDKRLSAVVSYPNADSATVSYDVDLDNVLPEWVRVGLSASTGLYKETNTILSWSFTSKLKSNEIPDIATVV
# [9] = compounds binding Alexa647 anti-His antibody – biochemical, small-molecule microarray, 635 nm fluorescence, artefact control for SMM control protein annotation, primary screen (AID 1128); settings: higher = more signal;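 also: score merges feature fluorescence with signal-to-noise for each printed compound spot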
# [10] = system: Human papillomavirus type 1a E7 protein (residues 1-88); assay: HPV1a E7 small-molecule binders, primary screen, biochemical, small-molecule microarray, residues 1-88, 635 nm (AID 1129); settings: small-molecule microarray binding, fluorescence 635 nm; higher = more signal
# [11] = molecular target: Focal adhesion kinase 1 (Homo sapiens) (UniProt Q05397); assay: PTK2 protein binding on printed compound slides – biochemical, small-molecule microarray, 635/667 nm fluorescence, BSA, DTT, primary screen (AID 1130); settings: 635 nm fluorescence, higher = more signal;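 also: composite of spot emission at 667 nm and signal to noise over triplicate slides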
# Chain of Focal adhesion kinase 1 (Homo sapiens) (Q05397 whole entry, looked up): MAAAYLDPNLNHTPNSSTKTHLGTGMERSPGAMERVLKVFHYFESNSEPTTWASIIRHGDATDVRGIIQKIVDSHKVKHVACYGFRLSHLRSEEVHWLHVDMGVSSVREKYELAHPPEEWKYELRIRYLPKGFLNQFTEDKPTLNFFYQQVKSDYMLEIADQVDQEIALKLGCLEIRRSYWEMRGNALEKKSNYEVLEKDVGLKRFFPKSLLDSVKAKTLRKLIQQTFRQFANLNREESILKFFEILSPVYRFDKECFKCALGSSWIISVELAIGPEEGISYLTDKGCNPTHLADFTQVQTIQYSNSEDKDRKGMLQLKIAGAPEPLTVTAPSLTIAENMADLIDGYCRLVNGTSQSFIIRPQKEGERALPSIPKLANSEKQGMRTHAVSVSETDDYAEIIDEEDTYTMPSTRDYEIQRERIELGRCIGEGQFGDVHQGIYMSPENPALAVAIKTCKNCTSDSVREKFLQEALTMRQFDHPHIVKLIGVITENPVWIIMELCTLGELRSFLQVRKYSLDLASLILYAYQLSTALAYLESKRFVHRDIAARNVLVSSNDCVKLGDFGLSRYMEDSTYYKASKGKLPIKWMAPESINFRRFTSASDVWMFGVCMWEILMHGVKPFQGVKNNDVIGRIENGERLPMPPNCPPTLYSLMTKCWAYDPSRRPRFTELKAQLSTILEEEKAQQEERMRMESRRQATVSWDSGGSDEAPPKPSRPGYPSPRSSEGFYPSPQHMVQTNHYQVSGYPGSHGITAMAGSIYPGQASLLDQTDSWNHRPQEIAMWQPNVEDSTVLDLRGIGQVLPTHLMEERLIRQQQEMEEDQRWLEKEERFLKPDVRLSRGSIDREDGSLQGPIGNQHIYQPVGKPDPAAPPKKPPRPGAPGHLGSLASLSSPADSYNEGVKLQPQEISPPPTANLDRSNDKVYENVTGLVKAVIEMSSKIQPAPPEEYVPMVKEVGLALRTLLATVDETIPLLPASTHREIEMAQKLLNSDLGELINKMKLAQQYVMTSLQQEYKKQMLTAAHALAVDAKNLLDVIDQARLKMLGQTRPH
# [12] = system: Fibrinogen (Alexa647-labelled); assay: Alexa647-fibrinogen binding to printed small molecules – biochemical, small-molecule microarray, 635/667 nm fluorescence, artefact control for SMM control-protein annotation, profiling panel (AID 1131); settings: fibrinogen-A647 binding fluorescence, higher = more signal;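 also: z-score merges 667 nm fluorescence with per-spot signal-to-noise over triplicate slides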
# [13] = molecular target: Follistatin (Homo sapiens) (UniProt P19883); assay: FST protein binding to printed compounds – biochemical, small-molecule microarray, 635/667 nm fluorescence, primary screen (AID 1132); settings: 635 nm fluorescence, higher = more signal
# Chain of Follistatin (Homo sapiens) (P19883 whole entry, looked up): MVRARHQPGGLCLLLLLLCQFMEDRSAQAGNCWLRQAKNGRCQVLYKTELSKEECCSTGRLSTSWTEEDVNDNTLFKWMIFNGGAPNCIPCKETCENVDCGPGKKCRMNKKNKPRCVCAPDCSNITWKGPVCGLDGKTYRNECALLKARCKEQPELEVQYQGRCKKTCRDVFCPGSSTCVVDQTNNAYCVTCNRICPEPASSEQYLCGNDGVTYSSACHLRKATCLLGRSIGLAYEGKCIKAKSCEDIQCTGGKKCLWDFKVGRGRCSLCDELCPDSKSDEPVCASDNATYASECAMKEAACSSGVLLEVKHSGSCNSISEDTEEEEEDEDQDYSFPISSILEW
# [14] = molecular target: Fibroblast growth factor 2 (Homo sapiens) (UniProt P09038); assay: basic fibroblast growth factor binding to printed compounds – biochemical, small-molecule microarray, 635/667 nm fluorescence, primary screen (AID 1133); settings: FGF2, fluorescence 635/667, higher = more signal
# Chain of Fibroblast growth factor 2 (Homo sapiens) (P09038 whole entry, looked up): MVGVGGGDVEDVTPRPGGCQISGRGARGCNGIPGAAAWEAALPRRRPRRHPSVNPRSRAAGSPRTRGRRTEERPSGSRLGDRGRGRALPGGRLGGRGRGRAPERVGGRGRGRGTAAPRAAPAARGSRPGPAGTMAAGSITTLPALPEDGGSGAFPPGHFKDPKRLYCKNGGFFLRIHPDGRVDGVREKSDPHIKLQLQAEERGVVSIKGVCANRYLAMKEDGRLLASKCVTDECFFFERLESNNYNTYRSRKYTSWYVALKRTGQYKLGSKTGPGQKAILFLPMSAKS
# [15] = JC-1 mitochondrial potential readout, lung cancer cells – cell-based, A549, JC-1 fluorescence, basal, 24 h, 100 nL, profiling panel (AID 1138); settings: higher = more signal;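 also: A549 lung adenocarcinoma cells under basal conditions with no added stimulus; test concentration not given here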
# Lefty1 = Lefty1 protein binding to printed compounds – biochemical, small-molecule microarray, 635/667 nm fluorescence, primary screen (AID 1139); settings: fluorescence 635/667, higher = more signal
# [16] = system: wheat germ agglutinin (Triticum aestivum), Alexa647-labelled; assay: Alexa647-WGA lectin binding to printed small molecules – biochemical, small-molecule microarray, 635/667 nm fluorescence, artefact control for SMM control-protein annotation, profiling panel (AID 1140); settings: WGA-A647 binding, 635 nm fluorescence, higher = more signal;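 also: score merges 667 nm feature emission with signal to noise over triplicate slides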
# [17] = molecular target: Luciferin 4-monooxygenase (Photinus pyralis) (UniProt P08659); assay: inhibition of purified Photinus pyralis luciferase – biochemical, luminescence, purified enzyme, 2006 set, primary screen (AID 1141); settings: purified firefly luciferase, SteadyGlo luminescence, 30 min; higher = more signal, called active from +8 up or from −8 down;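 also: cell-free assay with purified firefly luciferase at 100 ng per well in PBS; test concentration not given here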
# Chain of Luciferin 4-monooxygenase (Photinus pyralis) (P08659 whole entry, looked up): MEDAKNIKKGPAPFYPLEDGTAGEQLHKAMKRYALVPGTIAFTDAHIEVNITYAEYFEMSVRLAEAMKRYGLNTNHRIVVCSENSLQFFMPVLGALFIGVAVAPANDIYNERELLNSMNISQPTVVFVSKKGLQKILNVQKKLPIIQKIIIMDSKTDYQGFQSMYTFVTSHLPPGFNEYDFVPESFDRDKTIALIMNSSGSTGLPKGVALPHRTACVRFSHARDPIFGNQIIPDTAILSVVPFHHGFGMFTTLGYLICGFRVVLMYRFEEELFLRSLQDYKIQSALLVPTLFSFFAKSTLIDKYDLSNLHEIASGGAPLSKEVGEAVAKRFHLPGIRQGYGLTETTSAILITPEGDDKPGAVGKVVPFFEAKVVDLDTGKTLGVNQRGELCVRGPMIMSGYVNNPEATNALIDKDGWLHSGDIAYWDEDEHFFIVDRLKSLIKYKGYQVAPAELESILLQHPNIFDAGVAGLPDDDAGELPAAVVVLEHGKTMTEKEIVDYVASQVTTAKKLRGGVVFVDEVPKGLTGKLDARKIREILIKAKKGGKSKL
Compound,composite z-score (Albumin (Bos taurus)),composite Z-score [1],composite z-score [2],composite z-score [3],composite z-score [4],composite z-score [5],composite z-score [6],composite z-score (Sam68 (KHDRBS1)),composite z-score [7],composite z-score [8],composite z-score [9],composite z-score [10],composite z-score [11],composite z-score [12],composite z-score [13],composite z-score [14],z-score [15],composite z-score (Lefty1),composite z-score [16],z-score [17]
COC(=O)C1=C(C)N(Cc2ccccc2)[C@]23O[C@](C(=O)OC)(C(=O)N2[C@@H]1c1ccccc1)C(C(=O)OC)=C3C(=O)OC,0.387,-0.177 (inactive),0.201,-0.0439,0.489,0.421,-0.624,0.988,0.503,1.18,0.686,0.653,0.0309,0.784,0.732,0.808,-0.489,1.09,-0.0964,-0.371 (inactive)
CON=C[C@@H](C)[C@H](OCc1ccccc1)C(C)C,-0.784,-0.47 (inactive),-0.0647,-0.162,-0.269,-0.606,-0.0291,-0.295,0.54,-0.413,-0.032,-1.2,0.119,-0.734,0.359,0.211,-1.1,0.347,-0.195,0.592 (inactive)
CCOC(=O)[C@H](CC(C)C)NC(=O)CCC1CC(OC(=O)NCc2ccc3c(c2)OCO3)CC2(CCCC(COC(=O)NCCCN3CCCC3=O)O2)O1 (stereo not given in full),-0.0359,-0.0273 (inactive),0.0196,-0.108,0.0039,0.659,0.178,1.33,0.325,1.08,0.581,1.15,0.115,0.741,0.476,1.12,1.26,0.803,0.911,0.0579 (inactive)
COC(=O)CC=C[C@@H](C)[C@@H](C=NO[C@@H]1O[C@H](COC(C)=O)[C@@H](OC(C)=O)[C@H](OC(C)=O)[C@H]1OC(C)=O)NS(=O)(=O)c1ccc(C)cc1,-0.228,0.504 (inactive),-0.0111,-0.0984,-0.701,-0.323,-0.045,0.682,-0.051,-0.909,-0.588,-0.231,0.14,-0.083,0.484,0.35,-0.63,0.647,-0.986,1.08 (inactive)
CCN1C(=O)[C@H]2[C@H]3[C@H](O)[C@H](O)CC(=O)[C@@H]3CC[C@H]2C1=O,0.4,-0.141 (inactive),-0.0377,-0.179,0.0044,0.304,0.335,0.826,0.503,0.735,0.562,0.899,-0.049,0.583,0.468,0.226,1.39,0.547,0.187,-0.497 (inactive)
CC(C)(C)N1C(=O)[C@H]2[C@H]3[C@H](O)C=CC(=O)[C@@H]3CC[C@H]2C1=O,-0.161,0.913 (inactive),-0.0584,0.0098,-0.0943,-0.463,0.632,-0.0221,0.311,0.607,0.204,0.025,-0.258,0.347,0.39,0.255,0.109,0.461,0.0896,-0.753 (inactive)
